Among the test systems are SK-MEL-2 melanoma; SN12C renal; UO-31 renal; TK-10 renal; ACHN renal; CAKI-1 renal; A498 renal; CCRF-CEM leukemia; MOLT-4 leukemia; RPMI-8226 leukemia; OVCAR-8 ovarian; OVCAR-5 ovarian; OVCAR-4 ovarian; SK-OV-3 ovarian; IGROV1 ovarian; HS 578T breast; NCI/ADR-RES ovarian; OVCAR-3 ovarian; SR leukemia.
Common to all, as to experiment: NCI-60 one-dose screen, 48 h (100 = growth as untreated, 0 = no growth, -100 = all killed)
Holding throughout (details): 10 µM unless noted

Consider nine compounds from PubChem BioAssay (NCI).

Structures are written as SMILES. The panel holds about 83,000 compounds, 20% with a hit somewhere; the sample as a whole holds those more often.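 48-hour exposure, single concentration, 96-well plates; percent growth endpoint where 0 means no net growth. Active: below 10.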 A number with no mark means an inactive call. Calls of active or inactive are those of the source.

For the compound `CCOC(=O)Cn1c(=O)c2c(c3ccccc3n2C)n2nnc(-c3ccccc3)c12`, the growth with SK-MEL-2 melanoma was 98.3%; with SN12C renal, 118%; in the test with UO-31 renal, 74.9%; with TK-10 renal, 120%; in the test on ACHN renal it was 97.3%; in the test on CAKI-1 renal it was 96.8%. Moreover, the growth in the test on A498 renal is 127%; in the test on CCRF-CEM leukemia, 282%; in the test with MOLT-4 leukemia, 92.8%; with RPMI-8226 leukemia it was 136%; in the test with OVCAR-8 ovarian, 106%; in the test with OVCAR-5 ovarian it was 70.9%. Further, the growth with OVCAR-4 ovarian was 104%; in the test with SK-OV-3 ovarian, 103%; with IGROV1 ovarian, 68.7%; with HS 578T breast, 107%; in the test with NCI/ADR-RES ovarian, 102%.
`CCCCCCCCCCCCCCCCCCOc1ccc(CC(=O)OCC[N+](C)(C)C)cc1`: the growth in the test on SK-MEL-2 melanoma is 115%; in the test with SN12C renal it was 94.1%; with TK-10 renal, 93.8%; with ACHN renal it was 99.9%; with CAKI-1 renal, 90.4%; with A498 renal, 119%. For the same compound, the growth in the test with CCRF-CEM leukemia was 102%; in the test with MOLT-4 leukemia it was 2.06% (active); in the test with RPMI-8226 leukemia, 91.7%; with OVCAR-8 ovarian, 107%; with OVCAR-5 ovarian it was 96.8%; with OVCAR-4 ovarian it was 97.3%. The growth in the test on SK-OV-3 ovarian was 107%; with IGROV1 ovarian, 91%; in the test on OVCAR-3 ovarian, 115%; with HS 578T breast, 99.6%; with NCI/ADR-RES ovarian it was 99.3%.
Turning to `Cc1nn(-c2ccccc2)c(-n2ccnc2)c1/C=N/Nc1nc(-c2ccc(Cl)c(Cl)c2)cs1`, the growth in the test with SK-MEL-2 melanoma is 83.7%; in the test with SN12C renal, 31.3%; in the test with UO-31 renal it was 49.6%; in the test on TK-10 renal, 2.74% (active); with ACHN renal, 39.9%; with CAKI-1 renal, 24.9%. For the same compound, the growth in the test on A498 renal is 43.5%; in the test with CCRF-CEM leukemia, 26.1%; in the test on MOLT-4 leukemia, 32.3%; in the test on SR leukemia it was 41.2%; in the test on OVCAR-8 ovarian it was 20%; with OVCAR-5 ovarian it was 71.8%. In addition, the growth in the test with OVCAR-4 ovarian is -22.1% (active); with SK-OV-3 ovarian, 89.5%; in the test on IGROV1 ovarian it was 60.9%; in the test on OVCAR-3 ovarian, -69.4% (active); in the test on HS 578T breast it was 42%; with NCI/ADR-RES ovarian it was -9.8% (active).
As for `Oc1ccc(Cl)cc1Cc1cc(Cl)cc(Cl)c1O`, the growth in the test on SK-MEL-2 melanoma was 37.4%; with SN12C renal, 20.4%; in the test with UO-31 renal it was 44.8%; in the test on TK-10 renal it was 79.5%; in the test on ACHN renal, 27.9%; in the test on CAKI-1 renal it was 49.6%. Also, the growth in the test with A498 renal was 85.9%; in the test with CCRF-CEM leukemia, 19.5%; in the test on MOLT-4 leukemia, 19.2%; in the test on RPMI-8226 leukemia, 0.811% (active); in the test with OVCAR-8 ovarian, 73.4%; with OVCAR-5 ovarian, 92.3%. The growth with OVCAR-4 ovarian is 17.5%; in the test on SK-OV-3 ovarian it was 70.8%; with IGROV1 ovarian, 66%; in the test with OVCAR-3 ovarian it was -8.34% (active); in the test with HS 578T breast, -14.8% (active); in the test with NCI/ADR-RES ovarian, 24.6%.
Consider `COc1cccc(-c2nc(-c3ccc(NC(=O)OC(C)C)cc3)[nH]c2-c2ccnc(Br)c2)c1`, for which the growth in the test on SK-MEL-2 melanoma is 25.6%; in the test with SN12C renal, 30.8%; in the test on UO-31 renal, 9.01% (active); in the test on TK-10 renal, 48.6%; in the test with ACHN renal, 14.5%; in the test on CAKI-1 renal, 28%. For the same compound, the growth in the test on A498 renal is -4.13% (active); with CCRF-CEM leukemia, 18.3%; with MOLT-4 leukemia, 10.3%; in the test with SR leukemia it was -2.3% (active); in the test with OVCAR-8 ovarian, 27.3%; with OVCAR-5 ovarian, 53.7%. The growth was 32.9% with OVCAR-4 ovarian; 33.3% in the test with SK-OV-3 ovarian; 35.5% with IGROV1 ovarian; 26.2% in the test with OVCAR-3 ovarian; -17.2% (active) with HS 578T breast; 27.7% with NCI/ADR-RES ovarian.
Regarding `COc1ccc(S(=O)(=O)n2c3ccccc3n3ncc(-c4nnc(C)o4)c23)cc1`, the growth in the test on SK-MEL-2 melanoma was 67%; in the test with SN12C renal, 38.3%; in the test with UO-31 renal it was 44.8%; with TK-10 renal, 76.1%; with ACHN renal, 45.7%; in the test on CAKI-1 renal, 32.1%. Besides, the growth in the test with A498 renal is -8.11% (active); with CCRF-CEM leukemia it was 11.7%; with MOLT-4 leukemia it was 24.1%; in the test with OVCAR-8 ovarian it was 45%; in the test with OVCAR-5 ovarian, 30.6%; with OVCAR-4 ovarian, 81.6%. In addition, the growth in the test with SK-OV-3 ovarian is 54.4%; with IGROV1 ovarian, 34.4%; in the test with OVCAR-3 ovarian, 0.366% (active); with HS 578T breast, 27%; with NCI/ADR-RES ovarian, -25.1% (active).
Regarding `CCCCn1c(-c2ccc(-c3nc(-c4ccc(Cl)cc4)no3)cc2)nc(-c2ccccc2)c1-c1ccccc1`, the growth in the test on SK-MEL-2 melanoma is 103%; with SN12C renal, 83.2%; in the test on UO-31 renal it was -5.33% (active); in the test on TK-10 renal, 126%; in the test on ACHN renal it was 60.3%; in the test on CAKI-1 renal it was 82.4%. Also, the growth with A498 renal was 89.1%; with CCRF-CEM leukemia, 69.7%; with MOLT-4 leukemia it was 65.6%; with OVCAR-8 ovarian, 88.5%; in the test on OVCAR-5 ovarian it was 85.4%; in the test on OVCAR-4 ovarian it was 82%. In addition, the growth in the test on SK-OV-3 ovarian was 88.8%; in the test with IGROV1 ovarian, 39.5%; in the test with OVCAR-3 ovarian, 93.9%; in the test on HS 578T breast, 95.4%; in the test on NCI/ADR-RES ovarian it was 82.5%.
`COc1ccc(CN2c3ccccc3Sc3ccccc32)c(F)c1`: the growth in the test on SK-MEL-2 melanoma was 30.4%; with SN12C renal it was 47.1%; with UO-31 renal it was 43%; in the test on TK-10 renal it was 51.1%; in the test with ACHN renal, 43.4%; in the test on CAKI-1 renal, 21.5%. Besides, the growth in the test with A498 renal is -11.6% (active); in the test with CCRF-CEM leukemia it was 7.16% (active); with MOLT-4 leukemia, 22.6%; in the test with RPMI-8226 leukemia, 12.2%; with OVCAR-5 ovarian, 50.2%; in the test with OVCAR-4 ovarian it was 61.6%. Further, the growth in the test with SK-OV-3 ovarian is 30.4%; in the test with IGROV1 ovarian, 50.3%; with OVCAR-3 ovarian, -20.4% (active); in the test with HS 578T breast, 21.6%; in the test on NCI/ADR-RES ovarian, 22%.
For the compound `Nc1nc(Cl)cc(=O)n1Cc1ccccc1`, the growth with SK-MEL-2 melanoma was 105%; in the test on SN12C renal it was 90.9%; in the test on UO-31 renal it was 82.9%; with TK-10 renal it was 92.7%; with ACHN renal it was 107%; in the test with CAKI-1 renal it was 85.3%. Further, the growth in the test with A498 renal was 99.4%; in the test on CCRF-CEM leukemia, 98.7%; in the test on MOLT-4 leukemia, 86.8%; in the test on RPMI-8226 leukemia, 100%; in the test on OVCAR-8 ovarian, 92.1%; with OVCAR-5 ovarian, 91%. Further, the growth in the test on OVCAR-4 ovarian was 97.1%; with SK-OV-3 ovarian it was 103%; in the test with IGROV1 ovarian, 115%; in the test with OVCAR-3 ovarian, 103%; in the test on HS 578T breast it was 135%; in the test with NCI/ADR-RES ovarian it was 91.9%.
